Reference: PubChem BioAssay (Tox21)
Inconclusive results are not listed. Entries that show only a call come without a potency. Activity calls are given as the source filed them. Unless noted, calls come from the whole dose curve; as a rule, active = well fitted curve in the direction sought with a large enough effect in the repeat runs; inconclusive = weak or mixed curves; inactive = no such curve, though single readings can be large; an effect the other way counts as inactive or inconclusive.

Assays:
[1] = qHTS assay to identify small molecule antagonists of the glucocorticoid receptor (GR) signaling pathway - cell viability counter screen (AID 720693); note: nearly all actives have a fitted effect of over 55% in size; note: potency is the fitted concentration of half-maximal effect
[2] = qHTS assay for identifying genotoxic compounds that show differential cytotoxicity against isogenic chicken DT40 cell lines with known DNA damage response pathways - wild type cell line (AID 743012); note: nearly all actives have a fitted effect of over 60% in size; note: potency is the fitted concentration of half-maximal effect
In short: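 Luminescent ATP viability signal (CellTiter-Glo, 30 min RT) recorded after wild type DT40 cells were incubated with compounds for 40 h at 37 C/5% CO2.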

[3] = qHTS assay for identifying genotoxic compounds that show differential cytotoxicity against isogenic chicken DT40 cell lines with known DNA damage response pathways - Rev3 mutant cell line (AID 743014); note: nearly all actives have a fitted effect of over 55% in size; note: potency is the fitted concentration of half-maximal effect
[4] = qHTS assay for identifying genotoxic compounds that show differential cytotoxicity against isogenic chicken DT40 cell lines with known DNA damage response pathways - Rad54/Ku70 mutant cell line (AID 743015); note: nearly all actives have a fitted effect of over 60% in size; note: potency is the fitted concentration of half-maximal effect
[5] = qHTS assay to identify small molecule antagonists of the androgen receptor (AR) signaling pathway - cell viability counter screen (AID 743033; note: nearly all actives have a fitted effect of over 45% in size; note: potency is the fitted concentration of half-maximal effect)
[6] = molecular target: Androgen receptor (Homo sapiens) (UniProt P10275); test: qHTS assay to identify small molecule antagonists of the androgen receptor (AR) signaling pathway (AID 743035; active = well fitted inhibition curve with a large enough effect in the signal ratio in the repeat runs, not every such curve was filed as active; the % refers to the signal ratio; note: potency is the fitted concentration of half-maximal effect)
In short: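 Quantitative HTS of the Tox21 10K library used HEK293 AR-UAS-bla cells stimulated with R1881 alongside compound for 16 h at 37C, followed by beta-lactamase FRET detection (LiveBLAzer B/G, 2 h, RT).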

[7] = molecular target: Androgen receptor (Homo sapiens) (UniProt P10275); test: qHTS assay to identify small molecule agonists of the androgen receptor (AR) signaling pathway (AID 743036; active = well fitted activation curve with a large enough effect in the signal ratio in the repeat runs, with a control signal flat, not every such curve was filed as active; the % refers to the signal ratio)
In short: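 Quantitative HTS of the Tox21 10K library in HEK293 cells bearing a stably integrated UAS-controlled beta-lactamase reporter. Compound exposure lasted 16 h at 37C. Reporter activity was detected by FRET substrate fluorescence after 2 h at room temperature.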

[8] = molecular target: Androgen receptor (Homo sapiens) (UniProt P10275); test: qHTS assay to identify small molecule agonists of the androgen receptor (AR) signaling pathway using the MDA cell line (AID 743040; note: nearly all actives have a fitted effect of over 20% in size; note: potency is the fitted concentration of half-maximal effect)
In short: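 Luciferase agonist assay: 16 h compound exposure at 37C without CO2 in MDA-kb2 AR-luc cells, whose MMTV promoter responds to both AR and GR. Luminescence measured after 30 min room-temperature incubation with ONE-Glo.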

[9] = qHTS assay to identify small molecule antagonists of the androgen receptor (AR) signaling pathway using the MDA cell line - cell viability counter screen (AID 743041; note: nearly all actives have a fitted effect of over 45% in size)
In short: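 Viability read by CellTiter-Fluor fluorescence in the same wells as the antagonist screen, added after 15.5 h of a 16 h, 37C exposure. Human breast carcinoma MDA-kb2 AR-luc cells, compounds co-dosed with agonist R1881.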

[10] = molecular target: Androgen receptor (Homo sapiens) (UniProt P10275); test: qHTS assay to identify small molecule antagonists of the androgen receptor (AR) signaling pathway using the MDA cell line (AID 743042; note: nearly all actives have a fitted effect of over 55% in size)
In short: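 Antagonist mode: compounds plus R1881 agonist added to MDA-kb2 AR-luc cells, incubated 16 h at 37C. Luciferase reporter luminescence quantified, with multiplexed CellTiter-Fluor readout for cell viability.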

Chain of Androgen receptor (Homo sapiens) (P10275 whole entry, looked up): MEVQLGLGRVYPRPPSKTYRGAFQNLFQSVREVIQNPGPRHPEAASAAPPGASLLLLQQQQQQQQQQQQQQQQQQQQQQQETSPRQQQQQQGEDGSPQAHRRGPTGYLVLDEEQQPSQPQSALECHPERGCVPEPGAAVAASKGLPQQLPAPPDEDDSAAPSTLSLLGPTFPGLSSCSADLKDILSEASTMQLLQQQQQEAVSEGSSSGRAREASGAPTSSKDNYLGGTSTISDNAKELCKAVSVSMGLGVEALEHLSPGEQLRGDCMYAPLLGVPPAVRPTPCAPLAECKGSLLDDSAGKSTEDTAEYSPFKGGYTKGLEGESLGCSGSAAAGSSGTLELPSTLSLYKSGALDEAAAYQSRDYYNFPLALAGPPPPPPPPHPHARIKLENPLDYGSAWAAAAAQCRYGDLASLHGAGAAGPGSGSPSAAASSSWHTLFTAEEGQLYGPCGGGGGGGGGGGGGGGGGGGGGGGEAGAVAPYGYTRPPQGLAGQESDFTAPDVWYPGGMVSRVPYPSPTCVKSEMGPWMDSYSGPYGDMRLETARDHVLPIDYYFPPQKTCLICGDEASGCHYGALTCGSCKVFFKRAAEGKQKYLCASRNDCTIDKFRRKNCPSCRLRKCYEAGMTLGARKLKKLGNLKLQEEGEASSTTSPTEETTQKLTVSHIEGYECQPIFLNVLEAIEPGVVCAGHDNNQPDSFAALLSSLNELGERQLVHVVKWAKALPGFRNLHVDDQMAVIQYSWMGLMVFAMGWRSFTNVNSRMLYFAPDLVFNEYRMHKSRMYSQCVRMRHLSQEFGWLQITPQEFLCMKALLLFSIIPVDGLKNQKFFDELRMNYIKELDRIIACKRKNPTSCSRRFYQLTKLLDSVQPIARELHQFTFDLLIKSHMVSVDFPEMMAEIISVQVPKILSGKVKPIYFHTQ

Row | Structure (SMILES) | Potency [1] | Potency [2] | Potency [3] | Potency [4] | Potency [5] | Potency [6] | Potency [7] | Potency [8] | Potency [9] | Potency [10]
1 | C[C@H]1[C@@H](OC(=O)CCC(=O)O)O[C@@H]2OC3(C)CC[C@H]4[C@H](C)CC[C@@H]1[C@@]24OO3 | inactive | 188 nM (active) | 188 nM (active) | 119 nM (active) |  |  |  |  |  | 
2 | S=C=Nc1ccc(N=C=S)cc1 | inactive | inactive | inactive | inactive |  |  |  |  |  | 
3 | CC(=C\c1ccccc1)/C=C1/SC(=S)N(CC(=O)O)C1=O | inactive | inactive | inactive | inactive |  |  |  |  |  | 
4 | COC(=O)C1=C(C)NC(C)=C(C(=O)O[C@H]2CCN(Cc3ccccc3)C2)[C@H]1c1cccc([N+](=O)[O-])c1 | inactive | 10600 nM (active) | 18800 nM (active) | 13300 nM (active) | inactive | 26800 nM (active) | inactive | inactive |  | 
5 | C[C@H](CSC(=O)c1ccccc1)C(=O)N1C[C@@H](Sc2ccccc2)C[C@H]1C(=O)O | inactive | inactive | inactive | inactive | inactive |  |  |  |  | 
6 | CC[C@@]1(O)C[C@H](O[C@H]2C[C@H](N(C)C)[C@H](O[C@H]3C[C@H](O)[C@H](O[C@H]4CCC(=O)[C@H](C)O4)[C@H](C)O3)[C@H](C)O2)c2c(cc3c(c2O)C(=O)c2c(O)cccc2C3=O)[C@H]1C(=O)OC | 2390 nM (active) | 53.1 nM (active) | 53.1 nM (active) | 42.2 nM (active) |  |  |  |  |  | 
7 | O=C(/C=C/c1cccc(F)c1)NC1CC1 | inactive | inactive | inactive | inactive | inactive |  |  |  |  | 
8 | CC[C@H](CC[C@@H](C)[C@H]1CC[C@H]2[C@@H]3CC=C4C[C@@H](O)CC[C@]4(C)[C@H]3CC[C@]12C)C(C)C | inactive | inactive | inactive | inactive | inactive |  |  |  |  | 
9 | O=c1oc2cc(O)ccc2s1 | inactive | inactive | inactive | inactive | inactive |  |  |  |  | 
10 | Clc1cc(Cl)c(OCC#CI)cc1Cl | inactive | 1680 nM (active) | 2980 nM (active) |  |  |  |  |  |  | 
11 | CO[C@@H]1[C@@H](O[C@@H]2O[C@H](C)[C@@H](O[C@H]3C[C@@](C)(O)[C@@H](OC(=O)CC(C)C)[C@H](C)O3)[C@H](N(C)C)[C@H]2O)[C@@H](CC=O)C[C@@H](C)C(=O)/C=C/C2OC2C[C@@H](C)OC(=O)C[C@H]1OC(C)=O (some centres not stated) | inactive | 3350 nM (active) | 5310 nM (active) | 5310 nM (active) | inactive |  |  | inactive |  | 
12 | CCCCCCCCCCCCCCCCCC(=O)OC[C@@H](O)[C@H]1OC[C@H](O)[C@H]1O | inactive | inactive | inactive | inactive | inactive | inactive | inactive | inactive | inactive | inactive
13 | CS(=O)(=O)OCC(O)C(O)COS(C)(=O)=O (configuration not stated) | inactive | 8410 nM (active) | 1330 nM (active) | 23700 nM (active) | inactive | inactive | inactive | inactive | inactive | inactive
14 | O=C(O)C1=C(CSc2nnnn2CS(=O)(=O)O)CS[C@@H]2[C@H](NC(=O)[C@H](O)c3ccccc3)C(=O)N12 | inactive | inactive | inactive | inactive | inactive | inactive | inactive | 26600 nM (active) | inactive | inactive
15 | CC(=O)O[C@H]1C(=O)[C@@]2(C)[C@H]([C@H](OC(=O)c3ccccc3)[C@]3(O)C[C@H](OC(=O)[C@H](O)[C@@H](NC(=O)c4ccccc4)c4ccccc4)C(C)=C1C3(C)C)[C@]1(OC(C)=O)CO[C@@H]1C[C@@H]2O | inactive | 10.6 nM (active) | 9.4 nM (active) | 13.3 nM (active) | 952 nM (active) | 16.9 nM (active) |  | inactive | inactive | inactive
16 | CN[C@H]1CCc2cc(OC)c(OC)c(OC)c2-c2ccc(OC)c(=O)cc21 | inactive | 47.3 nM (active) | 53.1 nM (active) | 53.1 nM (active) | inactive | 60.1 nM (active) |  | inactive | inactive | inactive
17 | CC1(C)S[C@@H]2[C@H](NC(=O)[C@H](NC(=O)N3CCN(S(C)(=O)=O)C3=O)c3ccccc3)C(=O)N2[C@H]1C(=O)O | inactive | inactive | inactive | inactive | inactive | inactive |  | 29800 nM (active) | inactive | inactive
18 | CN[C@@H]1[C@H](O[C@H]2[C@H](O[C@H]3[C@H](O)[C@@H](O)[C@H](N=C(N)N)[C@@H](O)[C@@H]3N=C(N)N)O[C@@H](C)[C@]2(O)CO)O[C@@H](CO)[C@H](O)[C@H]1O | inactive | inactive | inactive | inactive | inactive | inactive |  | inactive |  | inactive
19 | NC(=O)c1ccc[n+]([C@@H]2O[C@H](COP(=O)([O-])OP(=O)(O)OC[C@H]3O[C@@H](n4cnc5c(N)ncnc54)[C@H](O)[C@@H]3O)[C@@H](O)[C@H]2O)c1 | inactive | inactive | inactive | inactive | inactive |  | inactive | inactive | inactive | inactive
20 | CC(C)CCC[C@@H](C)[C@H]1CC(=O)C2=C3CC[C@H]4C[C@@H](O)CC[C@]4(C)[C@H]3CC[C@@]21C | inactive | 596 nM (active) | 298 nM (active) | 841 nM (active) | inactive | inactive | inactive | inactive | inactive | inactive
21 | C[N+]1(C)CCN(CC(O)(c2ccccc2)C2CCCCC2)CC1 (configuration not stated) | inactive | inactive | inactive | inactive | inactive | inactive | inactive | inactive | inactive | inactive
